Results taken from PubChem BioAssay AID1159580 (chemical genetic matrix, 2015).
In all, about 5,500 compounds went through this assay and about 2,000 (36%) were called active. Roughly 18% stayed inconclusive and do not appear here. Cut-off read from the data, not from the text of the source: active = normalized growth mostly below about 0.91 (no sharp cut-off); inconclusive = no clear call, values can overlap the other calls; inactive = mostly above about 0.92. Some of the results follow.

Assay: chemical genetic growth profiling, strain panel (AID 1159580);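 note: tested at 20 µM; growth read once vehicle control cultures reached saturation at 30 °C; 1 = growth at the plate median or of vehicle wells; lower values mean less growth of the strain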
Details: growth OD

Measured: normalized growth

C=C[C@@](C)(O)CCC1C(=C)C[C@H](O)C2C(C)(C)CCCC12C (some centres not stated)
inactive: S. cerevisiae deletion strains, locus YJR075W, strain HOC1, hits give low values 1.01 | S. cerevisiae deletion strains, locus YKL009W, strain mrt4, hits give low values 1.01 | S. cerevisiae deletion strains, locus YKL068W, hits give low values 1.01 | S. cerevisiae deletion strains, locus YKL085W, strain MDH1 (second series), hits give low values 1.02 | S. cerevisiae deletion strains, locus YKL085W, strain MDH1, hits give low values 1.02 | S. cerevisiae deletion strains, locus YKL160W, strain elf1, hits give low values 0.981 | S. cerevisiae deletion strains, locus YKL190W, strain CNB1, hits give low values 1.01 | S. cerevisiae deletion strains, locus YKR001C, strain vps1, hits give low values 1.01 | S. cerevisiae deletion strains, locus YKR026C, strain gcn3, hits give low values 0.992 | S. cerevisiae deletion strains, locus YKR091W, strain srl3, hits give low values 0.991 | S. cerevisiae deletion strains, locus YLL001W, strain dnm1, hits give low values 0.97 | S. cerevisiae deletion strains, locus YLL026W, hits give low values 0.998 | S. cerevisiae deletion strains, locus YLL041C, strain sdh2, hits give low values 0.984 | S. cerevisiae deletion strains, locus YLR027C, strain aat2, hits give low values 0.995 | S. cerevisiae deletion strains, locus YLR039C, strain RIC1, hits give low values 0.949 | S. cerevisiae deletion strains, locus YLR058C, strain SHM2, hits give low values 1.01 | S. cerevisiae deletion strains, locus YLR102C, strain apc9, hits give low values 1.03 | S. cerevisiae deletion strains, locus YLR113W, strain HOG1, hits give low values 0.867 | S. cerevisiae deletion strains, locus YLR221C, strain rsa3, hits give low values 0.968 | S. cerevisiae deletion strains, locus YLR258W, strain gsy2, hits give low values 0.983 | S. cerevisiae deletion strains, locus YLR262C, strain YPT6 (second series), hits give low values 0.876 | S. cerevisiae deletion strains, locus YLR262C, strain YPT6, hits give low values 0.943 | S. cerevisiae deletion strains, locus YLR268W, strain sec22, hits give low values 1.01 | S. cerevisiae deletion strains, locus YLR320W, strain mms22, hits give low values 0.946 | S. cerevisiae deletion strains, locus YLR330W, strain CHS5, hits give low values 1.01 | S. cerevisiae deletion strains, locus YLR342W, strain FKS1 (second series), hits give low values 0.985 | S. cerevisiae deletion strains, locus YLR342W, strain FKS1, hits give low values 0.976 | S. cerevisiae deletion strains, locus YLR357W, strain rsc2, hits give low values 1.01 | S. cerevisiae deletion strains, locus YLR370C, strain arc18, hits give low values 0.976 | S. cerevisiae deletion strains, locus YLR371W, strain rom2, hits give low values 1.04 | S. cerevisiae deletion strains, locus YLR384C, strain iki3, hits give low values 0.98 | S. cerevisiae deletion strains, locus YLR418C, strain cdc73, hits give low values 0.994 | S. cerevisiae deletion strains, locus YML016C, strain PPZ1, hits give low values 1 | S. cerevisiae deletion strains, locus YML032C, strain rad52, hits give low values 1.05 | S. cerevisiae deletion strains, locus YML120C, strain ndi1, hits give low values 0.99 | S. cerevisiae deletion strains, locus YML124C, strain tub3, hits give low values 1.02 | S. cerevisiae deletion strains, locus YMR058W, strain fet3, hits give low values 0.995 | S. cerevisiae deletion strains, locus YMR078C, strain ctf18, hits give low values 1.03 | S. cerevisiae deletion strains, locus YMR125W, strain sto1, hits give low values 1.01 | S. cerevisiae deletion strains, locus YMR129W, hits give low values 0.985 | S. cerevisiae deletion strains, locus YMR205C, strain PFK2, hits give low values 0.934 | S. cerevisiae deletion strains, locus YMR223W, strain ubp8, hits give low values 1.02 | S. cerevisiae deletion strains, locus YMR231W, strain pep5, hits give low values 0.999 | S. cerevisiae deletion strains, locus YMR263W, strain SAP30, hits give low values 1.01 | S. cerevisiae deletion strains, locus YMR307W, strain GAS1, hits give low values 1.01 | S. cerevisiae deletion strains, locus YNL067W, strain RPL9B, hits give low values 0.996 | S. cerevisiae deletion strains, locus YNL071W, strain lat1, hits give low values 0.928 | S. cerevisiae deletion strains, locus YNL128W, strain TEP1, hits give low values 1.01 | S. cerevisiae deletion strains, locus YNL153C, strain GIM3, hits give low values 1.01 | S. cerevisiae deletion strains, locus YNL183C, strain NPR1, hits give low values 0.923 | S. cerevisiae deletion strains, locus YNL209W, strain ssb2, hits give low values 0.998 | S. cerevisiae deletion strains, locus YNL233W, strain BNI4, hits give low values 1.02 | S. cerevisiae deletion strains, locus YNL248C, strain rpa49, hits give low values 0.984 | S. cerevisiae deletion strains, locus YNL250W, strain rad50, hits give low values 1.03 | S. cerevisiae deletion strains, locus YNL271C, strain bni1, hits give low values 1.03 | S. cerevisiae deletion strains, locus YNL298W, strain CLA4, hits give low values 1.02 | S. cerevisiae deletion strains, locus YNL307C, strain MCK1, hits give low values 1 | S. cerevisiae deletion strains, locus YNL322C, strain KRE1 (second series), hits give low values 0.986 | S. cerevisiae deletion strains, locus YNL322C, strain KRE1, hits give low values 1.01 | S. cerevisiae deletion strains, locus YNR049C, strain mso1, hits give low values 0.994 | S. cerevisiae deletion strains, locus YNR052C, strain pop2, hits give low values 1.02 | S. cerevisiae deletion strains, locus YOL006C, strain TOP1, hits give low values 0.935 | S. cerevisiae deletion strains, locus YOL012C, strain htz1 1.27 | S. cerevisiae deletion strains, locus YOL147C, strain pex11, hits give low values 1.02 | S. cerevisiae deletion strains, locus YOR001W, strain rrp6, hits give low values 0.984 | S. cerevisiae deletion strains, locus YOR061W, strain CKA2, hits give low values 1.01 | S. cerevisiae deletion strains, locus YOR069W, strain VPS5, hits give low values 1.01 | S. cerevisiae deletion strains, locus YOR070C, strain gyp1, hits give low values 0.986 | S. cerevisiae deletion strains, locus YOR080W, strain dia2, hits give low values 0.998 | S. cerevisiae deletion strains, locus YOR083W, strain WHI5, hits give low values 0.964 | S. cerevisiae deletion strains, locus YOR106W, strain vam3, hits give low values 0.978 | S. cerevisiae deletion strains, locus YOR136W, strain idh2, hits give low values 1.03 | S. cerevisiae deletion strains, locus YOR144C, strain elg1, hits give low values 1.02 | S. cerevisiae deletion strains, locus YOR184W, strain ser1, hits give low values 1.01 | S. cerevisiae deletion strains, locus YOR231W, strain MKK1, hits give low values 0.923 | S. cerevisiae deletion strains, locus YOR265W, strain rbl2, hits give low values 0.992 | S. cerevisiae deletion strains, locus YOR270C, strain vph1, hits give low values 0.886 | S. cerevisiae deletion strains, locus YOR290C, strain snf2, hits give low values 0.934 | S. cerevisiae deletion strains, locus YOR316C, strain cot1, hits give low values 1.03 | S. cerevisiae deletion strains, locus YPL051W, strain arl3, hits give low values 0.975 | S. cerevisiae deletion strains, locus YPL055C, strain LGE1, hits give low values 1.01 | S. cerevisiae deletion strains, locus YPL078C, strain atp4, hits give low values 0.978 | S. cerevisiae deletion strains, locus YPL106C, strain sse1, hits give low values 1.03 | S. cerevisiae deletion strains, locus YPL240C, strain hsp82, hits give low values 0.984 | S. cerevisiae deletion strains, locus YPL241C, strain CIN2, hits give low values 1.01 | S. cerevisiae deletion strains, locus YPL256C, strain CLN2, hits give low values 0.953 | S. cerevisiae deletion strains, locus YPR119W, strain clb2, hits give low values 1.03 | S. cerevisiae deletion strains, locus YPR141C, strain kar3, hits give low values 1.03 | S. cerevisiae deletion strains, locus YPR163C, strain tif3, hits give low values 1.02 | S. cerevisiae deletion strains, locus YPR167C, strain met16, hits give low values 1.02 | S. cerevisiae deletion strains, strain wtn01, hits give low values 1.02 | S. cerevisiae strains, strain wild type, hits give low values 1.01
